Test results from paper PMC7862700, “An all-to-all approach to the identification of sequence-specific readers for epigenetic DNA modifications on cytosine”.

Experiments:
Assay in all cases: DAPPL (digital affinity profiling via proximity ligation, sequencing); 10 mM Tris-HCl pH 7.5, 50 mM NaCl, 1 mM DTT, 4% glycerol, room temperature, 30 min; GST-TFs on glutathione beads, 16-mer random dsDNA library, 0.1% formaldehyde crosslink after washing; high values mean tight binding
Settings in all cases: protein: recombinant; tags: N-terminal GST; dsDNA, one strand shown
ETV2 = molecular target: T1, ETV2 (Homo sapiens, UniProt O00321 1-342)
T1 sequence: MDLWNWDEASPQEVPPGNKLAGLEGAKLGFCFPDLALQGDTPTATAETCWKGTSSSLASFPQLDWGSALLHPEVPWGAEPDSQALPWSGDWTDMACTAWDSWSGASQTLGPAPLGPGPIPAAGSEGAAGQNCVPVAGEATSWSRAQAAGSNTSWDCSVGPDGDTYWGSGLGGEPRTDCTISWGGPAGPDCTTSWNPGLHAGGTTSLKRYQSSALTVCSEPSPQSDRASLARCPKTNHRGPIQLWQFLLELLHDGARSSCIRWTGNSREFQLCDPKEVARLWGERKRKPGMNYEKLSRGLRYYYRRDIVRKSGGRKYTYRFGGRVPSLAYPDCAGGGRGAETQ
In short: (§1)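 A tag-only sample was pooled with DNA-barcoded human transcription factors that had been expressed in yeast as GST fusions and captured on glutathione beads. The pools were incubated for 30 min at room temperature with 200 nmole of a random double-stranded 16-mer DNA library in Tris/NaCl/DTT/glycerol buffer, then washed, crosslinked with 0.1% formaldehyde, proximity-ligated (BsaI/T4 ligase, 1 h, 37 °C), PCR-amplified and sequenced on an Illumina NextSeq500. Binding signal is each hexamer's read frequency for a factor divided by its frequency for the tag-only sample.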

ELF3 = molecular target: T2, ELF3 (Homo sapiens, UniProt P78545 1-371)
T2 sequence: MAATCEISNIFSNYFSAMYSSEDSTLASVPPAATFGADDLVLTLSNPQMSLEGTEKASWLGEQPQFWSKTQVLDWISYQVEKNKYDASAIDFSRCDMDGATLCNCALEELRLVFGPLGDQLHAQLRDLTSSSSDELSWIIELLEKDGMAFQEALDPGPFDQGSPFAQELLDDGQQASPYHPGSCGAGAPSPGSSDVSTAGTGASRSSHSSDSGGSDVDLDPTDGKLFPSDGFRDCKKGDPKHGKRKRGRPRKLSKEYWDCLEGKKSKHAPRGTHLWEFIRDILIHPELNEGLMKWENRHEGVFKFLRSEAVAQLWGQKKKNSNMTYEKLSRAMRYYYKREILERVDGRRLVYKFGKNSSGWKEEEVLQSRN
In short: as §1

ETV1 = ETV1 (Homo sapiens, UniProt P50549 1-477)
In short: as §1

ERF = molecular target: T3, ERF (Homo sapiens, UniProt P50548 1-548)
T3 sequence: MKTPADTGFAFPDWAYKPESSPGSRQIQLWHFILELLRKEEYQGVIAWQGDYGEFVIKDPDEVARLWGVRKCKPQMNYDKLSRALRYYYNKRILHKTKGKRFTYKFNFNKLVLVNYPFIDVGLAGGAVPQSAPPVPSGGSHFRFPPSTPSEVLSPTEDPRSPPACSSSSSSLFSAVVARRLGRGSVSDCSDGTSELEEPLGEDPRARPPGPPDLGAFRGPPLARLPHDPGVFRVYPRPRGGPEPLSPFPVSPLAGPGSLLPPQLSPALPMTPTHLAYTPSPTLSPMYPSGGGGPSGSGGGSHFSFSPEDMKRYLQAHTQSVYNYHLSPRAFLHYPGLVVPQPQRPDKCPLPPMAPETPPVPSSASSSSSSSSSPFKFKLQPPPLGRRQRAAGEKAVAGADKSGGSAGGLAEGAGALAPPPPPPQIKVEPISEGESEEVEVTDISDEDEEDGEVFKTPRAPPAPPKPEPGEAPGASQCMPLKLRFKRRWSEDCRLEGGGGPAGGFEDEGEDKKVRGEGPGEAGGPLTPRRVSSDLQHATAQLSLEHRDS
In short: as §1

ETV3L = molecular target: T4, ETV3L (Homo sapiens, UniProt Q6ZN32 1-361)
T4 sequence: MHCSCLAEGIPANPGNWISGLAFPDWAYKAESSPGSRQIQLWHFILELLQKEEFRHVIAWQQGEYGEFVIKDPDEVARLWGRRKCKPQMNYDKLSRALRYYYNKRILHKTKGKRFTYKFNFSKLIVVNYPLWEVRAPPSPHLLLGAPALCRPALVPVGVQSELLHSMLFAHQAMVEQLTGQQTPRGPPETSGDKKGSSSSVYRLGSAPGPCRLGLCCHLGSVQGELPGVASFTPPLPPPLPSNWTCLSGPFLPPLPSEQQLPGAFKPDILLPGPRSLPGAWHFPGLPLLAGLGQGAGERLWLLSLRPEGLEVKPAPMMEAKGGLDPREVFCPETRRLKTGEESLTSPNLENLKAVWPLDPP
In short: as §1

ETS2 = molecular target: T5, ETS2 (Homo sapiens, UniProt P15036 1-469)
T5 sequence: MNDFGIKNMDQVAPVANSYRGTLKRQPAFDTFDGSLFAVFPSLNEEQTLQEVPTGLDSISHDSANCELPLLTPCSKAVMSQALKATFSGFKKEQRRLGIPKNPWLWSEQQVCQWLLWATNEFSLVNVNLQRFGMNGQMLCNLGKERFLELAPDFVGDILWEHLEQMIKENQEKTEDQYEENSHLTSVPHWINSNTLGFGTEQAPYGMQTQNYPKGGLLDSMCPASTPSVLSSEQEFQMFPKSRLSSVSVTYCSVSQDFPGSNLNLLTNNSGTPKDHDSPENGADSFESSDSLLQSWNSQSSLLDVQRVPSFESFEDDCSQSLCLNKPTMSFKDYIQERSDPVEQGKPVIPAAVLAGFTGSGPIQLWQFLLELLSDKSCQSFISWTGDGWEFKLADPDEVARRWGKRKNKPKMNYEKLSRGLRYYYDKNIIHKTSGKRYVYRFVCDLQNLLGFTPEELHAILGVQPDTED
In short: as §1

SPDEF = molecular target: T6, SPDEF (Homo sapiens, UniProt O95238 1-335)
T6 sequence: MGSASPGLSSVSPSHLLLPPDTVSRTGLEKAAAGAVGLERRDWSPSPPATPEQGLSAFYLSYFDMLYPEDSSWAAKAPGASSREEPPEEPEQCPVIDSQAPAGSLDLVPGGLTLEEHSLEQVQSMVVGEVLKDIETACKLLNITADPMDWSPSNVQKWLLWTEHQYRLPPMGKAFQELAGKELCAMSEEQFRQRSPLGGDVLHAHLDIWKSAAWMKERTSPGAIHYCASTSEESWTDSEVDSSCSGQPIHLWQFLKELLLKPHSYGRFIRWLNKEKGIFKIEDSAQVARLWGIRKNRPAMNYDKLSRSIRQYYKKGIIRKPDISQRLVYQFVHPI
In short: as §1

ETV7 = molecular target: T7, ETV7 (Homo sapiens, UniProt Q9Y603 1-341)
T7 sequence: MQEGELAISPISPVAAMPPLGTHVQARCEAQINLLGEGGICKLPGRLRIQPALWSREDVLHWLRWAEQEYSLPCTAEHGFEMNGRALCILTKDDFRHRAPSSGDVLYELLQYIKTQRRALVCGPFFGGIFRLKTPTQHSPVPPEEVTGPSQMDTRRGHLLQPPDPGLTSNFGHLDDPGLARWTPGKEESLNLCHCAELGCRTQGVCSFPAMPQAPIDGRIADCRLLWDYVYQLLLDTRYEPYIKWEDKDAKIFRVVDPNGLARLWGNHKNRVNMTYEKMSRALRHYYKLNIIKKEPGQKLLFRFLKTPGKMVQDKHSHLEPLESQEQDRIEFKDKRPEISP
In short: as §1

ETV3 = molecular target: T8, ETV3 (Homo sapiens, UniProt P41162-2 1-143)
T8 sequence: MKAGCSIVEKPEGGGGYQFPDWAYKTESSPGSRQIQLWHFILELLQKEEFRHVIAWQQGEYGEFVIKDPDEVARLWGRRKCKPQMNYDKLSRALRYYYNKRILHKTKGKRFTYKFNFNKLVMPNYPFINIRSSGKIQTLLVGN
In short: as §1

ETV6 = ETV6 (Homo sapiens, UniProt P41212 1-452)
In short: as §1

ETV6, sequence (P41212 whole entry): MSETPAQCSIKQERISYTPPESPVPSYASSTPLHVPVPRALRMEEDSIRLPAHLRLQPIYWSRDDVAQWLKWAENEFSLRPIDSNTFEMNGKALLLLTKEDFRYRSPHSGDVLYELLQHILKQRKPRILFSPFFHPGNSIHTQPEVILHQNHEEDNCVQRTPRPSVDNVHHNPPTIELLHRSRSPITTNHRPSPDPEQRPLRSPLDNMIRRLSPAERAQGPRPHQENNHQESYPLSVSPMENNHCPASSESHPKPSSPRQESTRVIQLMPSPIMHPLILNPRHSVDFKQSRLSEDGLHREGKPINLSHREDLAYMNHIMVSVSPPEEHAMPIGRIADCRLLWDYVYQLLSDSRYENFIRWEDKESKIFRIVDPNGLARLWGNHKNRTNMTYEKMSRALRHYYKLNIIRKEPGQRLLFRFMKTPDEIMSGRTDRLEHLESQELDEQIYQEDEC
ETV1, sequence (P50549 whole entry): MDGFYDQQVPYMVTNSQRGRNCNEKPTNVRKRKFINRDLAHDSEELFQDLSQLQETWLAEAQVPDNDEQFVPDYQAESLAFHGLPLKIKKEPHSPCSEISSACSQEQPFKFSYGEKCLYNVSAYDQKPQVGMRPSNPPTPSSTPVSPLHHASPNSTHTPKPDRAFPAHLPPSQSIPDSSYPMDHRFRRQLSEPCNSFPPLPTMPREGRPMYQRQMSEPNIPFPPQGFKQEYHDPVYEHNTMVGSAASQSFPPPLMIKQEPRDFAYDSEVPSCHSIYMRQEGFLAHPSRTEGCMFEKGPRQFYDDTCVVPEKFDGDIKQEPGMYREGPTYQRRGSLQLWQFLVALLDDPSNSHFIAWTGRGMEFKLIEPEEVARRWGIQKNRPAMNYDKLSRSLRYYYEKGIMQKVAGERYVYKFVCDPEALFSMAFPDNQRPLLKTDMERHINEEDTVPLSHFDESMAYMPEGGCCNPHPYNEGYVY

Sequence: ATGCCA
- binding signal (ETV2): 1.06 fold enrichment (6-mer frequency, TF over GST control)
- binding signal (ELF3): 1.09 fold enrichment (6-mer frequency, TF over GST control)
- binding signal (ETV1): 1.02 fold enrichment (6-mer frequency, TF over GST control)
- binding signal (ERF): 1 fold enrichment (6-mer frequency, TF over GST control)
- binding signal (ETV3L): 1.02 fold enrichment (6-mer frequency, TF over GST control)
- binding signal (ETS2): 1.03 fold enrichment (6-mer frequency, TF over GST control)
- binding signal (SPDEF): 1.04 fold enrichment (6-mer frequency, TF over GST control)
- binding signal (ETV7): 1.08 fold enrichment (6-mer frequency, TF over GST control)
- binding signal (ETV3): 1.13 fold enrichment (6-mer frequency, TF over GST control)
- binding signal (ETV6): 1.05 fold enrichment (6-mer frequency, TF over GST control)
